Values without a mark were called inactive. No rule for the calls is given here.
Each molecule was assayed on Aerobactin synthetase IucA (Klebsiella pneumoniae hvKP1) (assay: Biochemical IucA enzyme inhibition primary screen of the Spectrum library (AID 1346200;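 also: 100% = wells without compound and 0% = wells lacking enzyme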)). Details: malachite green pyrophosphate, A620, at 8 µM, active compounds read low.
In the case of `O=c1ccc2ccccc2o1`, the activity remaining was 124%. Molecule `CC[C@H]1CN2CCc3cc(OC)c(OC)cc3C2C[C@@H]1CC1NCCc2cc(OC)c(OC)cc21` (stereo not given in full) has an activity remaining of 118%. For `O=C(O[C@@H]1Cc2c(O)cc(O)cc2O[C@@H]1c1cc(=O)c(O)c2c(O)c(O)cc([C@H]3Oc4cc(O)cc(O)c4C[C@H]3O)c2c1)c1cc(O)c(O)c(O)c1`, the activity remaining was 106%. `COc1ccc2c(c1)CCC1C2CCC2(C)C1C[C@@H](O)C2O` (stereo not given in full) gave an activity remaining of 114%. For `CC(=O)O[C@@H]1CC2C(C)(CC[C@H](O)C2(C)C)C2CC[C@]3(C)C(=CC(=O)O[C@H]3c3ccoc3)C21C` (stereo not given in full), the activity remaining was 95.5%. `C[C@H]1COc2c(N3CCN(C)CC3)c(F)cc3c(=O)c(C(=O)O)cn1c23` gave an activity remaining of 113%. `CCOC(=O)CCC(=O)O[C@H]1[C@H](O[C@@H]2[C@@H](C)[C@H](O[C@H]3C[C@@](C)(OC)[C@@H](O)[C@H](C)O3)[C@@H](C)C(=O)O[C@H](CC)[C@@](C)(O)[C@H](O)[C@@H](C)C(=O)[C@H](C)C[C@@]2(C)O)O[C@H](C)C[C@@H]1N(C)C` gave an activity remaining of 113%. `CC1=C(/C=C/C(C)=C/C=C/C(C)=C/CO)C(C)(C)CCC1` was tested, and the activity remaining was 105%. For `C[C@]12CCC3c4ccc(OS(=O)(=O)O)cc4CCC3C1CC[C@H]2O` (stereo not given in full), the activity remaining was 102%. Molecule `O=C(O)c1cn(C2CC2)c2cc(N3CCNCC3)c(F)cc2c1=O` has an activity remaining of 77.6%. Work on `C=C(C)C1CC=C(CO)CC1` (stereo not given) yielded an activity remaining of 117%. For `COC(=O)[C@@H]1OC(=O)[C@H]2O[C@@]23[C@@]1(C)CCC1[C@@]2(C)CCC(=O)C(C)(C)C2C[C@@H](OC(C)=O)[C@]13C` (stereo not given in full), the activity remaining was 109%. Work on `O=C(O)CN(CCN(CC(=O)O)CC(=O)O)CC(=O)O` yielded an activity remaining of 108%. Work on `O=C1C(O)=C(O)C(=O)C(O)=C1O` yielded an activity remaining of 125%. Molecule `C=C1C2CC[C@@]3(C)[C@H](c4ccoc4)OC(=O)C[C@]13O[C@H]1C[C@H](OC(C)=O)C(C)(C)[C@H](CC(=O)OC)[C@@]21C` has an activity remaining of 98.7%. In the case of `CCCCCCOc1ccccc1C(N)=O`, the activity remaining was 96.8%. With `COc1ccc(-c2oc3ccccc3c(=O)c2O)cc1OC` the activity remaining was 109%. For `NC(C(=O)O)C(O)C(=O)O` (stereo not given), the activity remaining was 97.5%. `CC(=O)O[C@@H]1c2c(ccc3ccc(=O)oc23)OC(C)(C)[C@@H]1OC(=O)CC(C)C` was tested, and the activity remaining was 103%. In the case of `CCC(Cc1c(I)cc(I)c(N)c1I)C(=O)O` (stereo not given), the activity remaining was 103%. `CC(=O)O[C@H]1C[C@@H](OC(C)=O)C(C)(C)C2C[C@@H](OC(C)=O)[C@]3(C)C(CC[C@@]4(C)[C@H](c5ccoc5)OC(=O)[C@H]5O[C@]543)[C@]21C` (stereo not given in full) showed an activity remaining of 103%. `CCC(=O)OCC(=O)[C@@]1(OC(=O)CC)[C@@H](C)CC2C3CCC4=CC(=O)C=C[C@]4(C)C3(F)[C@@H](O)C[C@@]21C` (stereo not given in full) showed an activity remaining of 125%. `CC1=CC2C(CC1=O)C(C)=CCC2C(C)C` (stereo not given) showed an activity remaining of 104%. For `CCCSc1ccc2nc(NC(=O)OC)[nH]c2c1`, the activity remaining was 111%. For `CN(C)CCN(Cc1ccccc1)c1ccccn1`, the activity remaining was 109%. In the case of `CC(C)(S)C(N)C(=O)O` (stereo not given), the activity remaining was 128%. `CC12CCC3C(CC3(C)C)C(C)(CCC1=O)O2` (stereo not given) gave an activity remaining of 119%. `C=C[C@@H](C1=CC(=O)C(OC)=C(OC)C1=O)c1ccccc1` showed an activity remaining of 128%. For `OC(c1cc(C(F)(F)F)nc2c(C(F)(F)F)cccc12)C1CCCCN1` (stereo not given), the activity remaining was 120%. For `NCC(O)CC(=O)O` (stereo not given), the activity remaining was 98.6%. Work on `Cc1cc(O)cc(=O)o1` yielded an activity remaining of 116%. In the case of `CC(C)=CCc1c2c(c3occ(-c4ccc(O)cc4)c(=O)c3c1O)C=CC(C)(C)O2`, the activity remaining was 99.3%. `C[N+]1(C)C[C@H](O)[C@H](C(=O)[O-])C1` was tested, and the activity remaining was 94.3%. For `CC(=O)N[C@@H](CC(C)C)C(=O)O`, the activity remaining was 93.2%. `CC(=O)OCC(=O)[C@@]12OC3(CCCC3)O[C@@H]1CC1C3CCC4=CC(=O)C=C[C@]4(C)[C@@]3(F)[C@@H](O)C[C@@]12C` (stereo not given in full) was tested, and the activity remaining was 90.4%. In the case of `CC[C@]1(O)CC2CN(CCc3c([nH]c4ccccc34)[C@@](C(=O)OC)(c3cc4c(cc3OC)N(C)[C@H]3[C@@](O)(C(=O)OC)[C@H](OC(C)=O)[C@]5(CC)C=CCN6CC[C@]43[C@@H]65)C2)C1` (stereo not given in full), the activity remaining was 126%. With `CC(=O)c1c(O)c(C)c(O)c2c1OC1=CC(=O)C(C(C)=O)C(=O)C12C` (stereo not given) the activity remaining was 94.6%. For `CC1(C)O[C@H]2CC(=O)OC[C@]23[C@H]2CC[C@@]4(C)[C@H](c5ccoc5)OC(=O)[C@H]5O[C@]54[C@]2(C)C(=O)C[C@@H]13`, the activity remaining was 112%. For `COC(=O)c1c(Cl)c(Cl)c(C(=O)OC)c(Cl)c1Cl`, the activity remaining was 110%. For `C=CC(C1=CC(=O)C(OC)=CC1=O)c1ccc(O)cc1` (stereo not given), the activity remaining was 120%.

Source: PubChem BioAssay
